Reference: PubChem BioAssay
Records with an inconclusive call do not appear. Calls of active or inactive are those of the source.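 How the source made its calls, unless noted: active means binding below the plate cutoff, the plate median minus 3 SD, with a reading above zero; inconclusive means below the plate cutoff but reading exactly zero; inactive means the rest.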

What was measured:
[1] = yeast TOR pathway RPL19A-GFP modulators, primary screen, cell-based, S. cerevisiae, multiplex flow cytometry (AID 1862; in the data active means percent of DMSO control GFP below about 86%;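 further: lower values mimic rapamycin by blocking the RPL19A rise seen in DMSO cells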); conditions: S. cerevisiae RPL19A-GFP strain, flow cytometry fluorescence, 3 h; at 10 µM; stronger effect = lower value
[2] = modulators of MEP2-GFP levels in yeast, primary screen, S. cerevisiae, multiplex flow cytometry (AID 1867;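 active means GFP response, as percent of the DMSO control, above the screen-wide mean plus 3 SD, about 139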;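 further: median GFP channel fluorescence of barcode-gated MEP2-GFP cells measured by flow cytometry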); conditions: S. cerevisiae MEP2-GFP strain, 3 h, at 10 µM, stronger effect = higher value, 100% means same as DMSO wells
[3] = modulators of CIT2-GFP expression in yeast, primary screen, S. cerevisiae, GFP fusion, multiplex flow cytometry (AID 1870;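 active means percent response above a set limit, the screen-wide mean plus 3 SD, cut at about 130% in these data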;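 further: barcoded CIT2-GFP strain pooled with four other GFP strains with rapamycin as positive control; median GFP fluorescence per well over plate mean of DMSO wells so 100% = DMSO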); conditions: 3 h, at 10 µM, stronger effect = higher value
[4] = modulators of LAP4-GFP expression in yeast, primary screen, S. cerevisiae, multiplex flow cytometry (AID 1873;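 active means GFP signal, as percent of the solvent control, above the screen mean plus 3 SD, about 149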); conditions: 3 h, at 10 µM, stronger effect = higher value
[5] = modulators of AGP1-GFP expression in yeast TOR pathway, primary screen, cell-based, multiplex flow cytometry, S. cerevisiae (AID 1887;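 active means GFP signal above the screen-wide mean plus 3 SD, that is over about 124.5% of the solvent control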;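 further: AGP1-GFP fusion strain of S. cerevisiae within a five-strain barcoded multiplex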); conditions: 3 h, at 10 µM, stronger effect = higher value
[6] = inhibitors of CD8+ T cell-vesicle binding, pilot screen, LFA-1/ICAM-1 modulator project, MLPCN validation set, flow cytometry (AID 2523;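 active means response below a set limit, under 55% cells CD8-positive and vesicle-bound, and CD8 cells' 90th-percentile brightness under 279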;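 on vesicle binding response: mean PE anti-B7-1 fluorescence of CD8+ cells relative to row control; 100% = QL9-loaded vesicles with DMSO vehicle in the same plate row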); conditions: 2C mouse CD8+ T cells, at 7 µM, stronger effect = lower value; double positive events: measured here: CD8+/vesicle+ event percentage
[7] = target: Integrin beta-1 (Homo sapiens) + Integrin alpha-4 (Homo sapiens) (UniProt P13612+P05556); experiment: inhibition of HUTS-21 binding to VLA-4, pilot screen, VLA-4 allosteric modulator project, U937 cells, HUTS-21 mAb, flow cytometry, validation set (AID 2674;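 active means inhibition above 50%, about 3 SD of the validation set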;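 further: antibody binding induced by the VLA-4 ligand LDV present at three times its Kd; 0% = LDV ligand with antibody and no compound and 100% = antibody without LDV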); conditions: HUTS-21 LIBS mAb binding, at 6.7 µM, stronger effect = higher value, binding induced by LDV ligand
Integrin beta-1 (Homo sapiens) + Integrin alpha-4 (Homo sapiens), sequence (P05556 whole entry, looked up): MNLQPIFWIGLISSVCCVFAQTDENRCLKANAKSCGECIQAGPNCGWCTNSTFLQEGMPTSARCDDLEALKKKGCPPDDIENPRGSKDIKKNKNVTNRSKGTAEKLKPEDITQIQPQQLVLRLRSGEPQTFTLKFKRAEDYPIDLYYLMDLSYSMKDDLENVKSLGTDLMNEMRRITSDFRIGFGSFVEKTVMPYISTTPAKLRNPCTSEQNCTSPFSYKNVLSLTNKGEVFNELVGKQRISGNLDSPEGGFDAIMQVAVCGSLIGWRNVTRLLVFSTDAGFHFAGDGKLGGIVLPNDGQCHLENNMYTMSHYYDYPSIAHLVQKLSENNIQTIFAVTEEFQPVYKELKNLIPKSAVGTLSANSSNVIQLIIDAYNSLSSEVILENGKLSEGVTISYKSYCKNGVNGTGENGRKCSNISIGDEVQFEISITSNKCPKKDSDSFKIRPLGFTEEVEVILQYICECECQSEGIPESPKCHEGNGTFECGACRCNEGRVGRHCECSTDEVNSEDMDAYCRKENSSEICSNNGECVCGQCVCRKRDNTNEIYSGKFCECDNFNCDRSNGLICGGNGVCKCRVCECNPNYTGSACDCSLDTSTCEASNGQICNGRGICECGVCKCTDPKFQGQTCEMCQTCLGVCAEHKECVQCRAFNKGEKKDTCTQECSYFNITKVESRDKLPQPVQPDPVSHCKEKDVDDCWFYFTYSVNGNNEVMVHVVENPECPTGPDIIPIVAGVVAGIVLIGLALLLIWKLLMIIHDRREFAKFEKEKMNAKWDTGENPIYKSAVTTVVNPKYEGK
Integrin beta-1 (Homo sapiens) + Integrin alpha-4 (Homo sapiens), sequence (P13612 whole entry, looked up): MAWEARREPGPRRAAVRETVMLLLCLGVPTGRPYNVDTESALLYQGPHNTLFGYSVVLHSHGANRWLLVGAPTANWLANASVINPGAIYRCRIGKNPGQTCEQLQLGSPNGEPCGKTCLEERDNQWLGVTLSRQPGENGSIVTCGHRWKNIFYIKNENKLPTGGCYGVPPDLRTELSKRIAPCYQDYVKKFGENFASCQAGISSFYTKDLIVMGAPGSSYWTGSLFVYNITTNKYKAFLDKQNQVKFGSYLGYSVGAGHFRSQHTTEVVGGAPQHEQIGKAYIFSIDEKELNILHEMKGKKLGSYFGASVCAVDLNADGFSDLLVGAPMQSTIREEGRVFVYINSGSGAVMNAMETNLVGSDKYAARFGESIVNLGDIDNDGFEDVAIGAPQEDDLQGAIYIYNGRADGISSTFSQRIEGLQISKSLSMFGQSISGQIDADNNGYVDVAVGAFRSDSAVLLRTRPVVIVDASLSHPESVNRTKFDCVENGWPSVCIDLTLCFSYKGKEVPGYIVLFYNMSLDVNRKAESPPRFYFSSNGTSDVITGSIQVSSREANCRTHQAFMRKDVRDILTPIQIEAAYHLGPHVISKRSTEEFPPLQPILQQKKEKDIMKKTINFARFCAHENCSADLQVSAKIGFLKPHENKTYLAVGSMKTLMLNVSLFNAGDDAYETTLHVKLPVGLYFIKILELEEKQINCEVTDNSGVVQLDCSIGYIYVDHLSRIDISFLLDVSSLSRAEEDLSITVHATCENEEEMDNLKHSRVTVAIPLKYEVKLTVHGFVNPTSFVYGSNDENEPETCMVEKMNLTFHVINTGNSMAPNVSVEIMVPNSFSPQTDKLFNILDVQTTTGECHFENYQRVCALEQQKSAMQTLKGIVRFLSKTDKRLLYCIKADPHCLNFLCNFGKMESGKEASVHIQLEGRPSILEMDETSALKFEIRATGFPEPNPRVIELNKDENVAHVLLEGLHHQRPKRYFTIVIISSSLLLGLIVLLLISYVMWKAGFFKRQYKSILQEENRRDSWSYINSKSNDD

[8] = superoxide lowering in aged yeast cells, pilot screen, validation compound set (AID 2706;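 active means superoxide response below 65% of plate, a cut near 3 SD across the whole screen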;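 further: yeast exposed to compound for one week at 30 degrees C before staining; 100% = mean of all compound wells on the same plate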); conditions: S. cerevisiae aging, superoxide DHE fluorescence; at 10 µM, stronger effect = lower value
[9] = target: Beta-adrenergic receptor kinase 1 (Homo sapiens) (UniProt P25098); experiment: GRK2 binders displacing RNA aptamer, biochemical, validation, human GRK2, bead flow cytometry (AID 488806;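 active means aptamer binding inhibition above 30%, about 3 SD of noise from non-fluorescent compounds; inactive means inhibition at or below 30%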); conditions: bead-bound GRK2, FAM-aptamer displacement, at 10 µM, stronger effect = higher value
Beta-adrenergic receptor kinase 1 (Homo sapiens), sequence (P25098 whole entry, looked up): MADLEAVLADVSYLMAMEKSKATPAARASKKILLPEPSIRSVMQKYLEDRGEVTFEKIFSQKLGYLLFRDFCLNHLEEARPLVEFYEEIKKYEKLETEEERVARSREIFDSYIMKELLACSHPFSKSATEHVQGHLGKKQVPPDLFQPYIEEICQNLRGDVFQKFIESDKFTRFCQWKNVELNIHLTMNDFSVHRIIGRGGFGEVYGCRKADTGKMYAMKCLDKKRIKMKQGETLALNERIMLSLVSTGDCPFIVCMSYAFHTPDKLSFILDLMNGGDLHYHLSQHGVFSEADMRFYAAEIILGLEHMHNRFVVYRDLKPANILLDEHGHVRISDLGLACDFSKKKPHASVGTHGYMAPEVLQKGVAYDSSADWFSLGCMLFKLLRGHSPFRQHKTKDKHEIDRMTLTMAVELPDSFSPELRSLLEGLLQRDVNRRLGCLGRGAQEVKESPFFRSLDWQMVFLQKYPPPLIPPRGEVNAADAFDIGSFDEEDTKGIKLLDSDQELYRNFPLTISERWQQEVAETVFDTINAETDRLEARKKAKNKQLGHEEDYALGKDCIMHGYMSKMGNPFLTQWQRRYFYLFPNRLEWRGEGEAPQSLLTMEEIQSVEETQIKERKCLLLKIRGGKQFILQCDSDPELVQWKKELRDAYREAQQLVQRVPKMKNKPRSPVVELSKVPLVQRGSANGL

[10] = target: AP-2 complex subunit beta (Homo sapiens) (UniProt P63010); experiment: inhibitors of arrestin peptide binding to AP2, pilot screen, biochemical, validation set, GST-AP2 beads, flow cytometry (AID 504541;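 active means inhibition above 54%, about 3 SD of non-fluorescent compounds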;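 further: AP2 carries R879A mutation and is captured from E. coli lysate; bead-bound FITC arrestin peptide fluorescence measuring arrestin peptide binding to AP2; 0% = DMSO wells and 100% = excess unlabeled arrestin peptide control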); conditions: FITC arrestin peptide, at 10 µM, stronger effect = higher value, AP2 beta2 appendage fragment, R879A mutant
AP-2 complex subunit beta (Homo sapiens), sequence (P63010 whole entry, looked up, the tested form may be a part, one chain of several): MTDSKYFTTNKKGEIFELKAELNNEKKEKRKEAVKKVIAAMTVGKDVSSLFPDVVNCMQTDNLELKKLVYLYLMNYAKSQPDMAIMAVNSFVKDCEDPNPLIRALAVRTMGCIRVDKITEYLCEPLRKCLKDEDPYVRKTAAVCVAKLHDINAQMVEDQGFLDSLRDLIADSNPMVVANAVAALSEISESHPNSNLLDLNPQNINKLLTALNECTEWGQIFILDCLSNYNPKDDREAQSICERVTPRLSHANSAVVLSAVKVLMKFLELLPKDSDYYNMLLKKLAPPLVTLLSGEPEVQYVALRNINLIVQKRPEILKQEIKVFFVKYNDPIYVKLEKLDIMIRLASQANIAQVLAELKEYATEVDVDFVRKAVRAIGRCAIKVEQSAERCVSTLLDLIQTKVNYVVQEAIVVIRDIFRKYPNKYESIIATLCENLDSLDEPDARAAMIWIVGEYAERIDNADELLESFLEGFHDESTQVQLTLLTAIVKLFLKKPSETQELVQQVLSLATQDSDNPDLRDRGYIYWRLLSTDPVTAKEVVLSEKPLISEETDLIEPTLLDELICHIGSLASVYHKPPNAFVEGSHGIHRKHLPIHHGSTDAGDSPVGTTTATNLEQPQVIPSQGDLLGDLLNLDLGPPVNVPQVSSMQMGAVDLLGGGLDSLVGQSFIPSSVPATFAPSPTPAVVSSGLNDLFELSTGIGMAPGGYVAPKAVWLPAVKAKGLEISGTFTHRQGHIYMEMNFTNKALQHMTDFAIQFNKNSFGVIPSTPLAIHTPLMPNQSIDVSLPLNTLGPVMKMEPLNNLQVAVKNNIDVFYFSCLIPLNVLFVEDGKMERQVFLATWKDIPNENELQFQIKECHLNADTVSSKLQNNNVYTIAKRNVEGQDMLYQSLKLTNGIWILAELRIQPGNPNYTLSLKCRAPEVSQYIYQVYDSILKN

[11] = yeast V-ATPase proton transport modulators, S. cerevisiae, pHLuorin, HTS validation (AID 504600; in the data active means response above about 15%;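 further: plate controls were DMSO for no effect and reference compound for full effect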); conditions: S. cerevisiae pHLuorin cytosolic pH, at 10 µM, stronger effect = higher value
[12] = test system: anti-desmoglein-3 scFv antibody binding to human DSG3; experiment: inhibitors of anti-DSG3 scFv binding to DSG3, pilot screen, biochemical, validation compound set, bead-based, flow cytometry (AID 588368); conditions: Protein G beads, DSG3-Fc, scFv-GFP binding, at 10 µM, stronger effect = lower value;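 further: signal is the median channel fluorescence of bead-bound GFP antibody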
[13] = inhibitors of fungal efflux pumps CDR1, CDR2, MDR1, pilot screen, validation compound set, multiplex, phenotypic (AID 588506;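 active means efflux inhibition above 0.42, the validation set average plus 4 SD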;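 further: Nile Red retained in cells so higher fluorescence means more efflux inhibition; 0 = negative control wells and 1 = enniatin B 25 µM full block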); conditions: S. cerevisiae pump-expressing triplex, Nile Red efflux flow cytometry; at 10 µM; stronger effect = higher value; the pumps come from Candida albicans
[14] = target: ATP-binding cassette sub-family B member 6 (Homo sapiens) (UniProt Q9NP58); experiment: ABCB6 transporter inhibitors, pilot screen, K562-ABCB6 cells, flow cytometry, validation set (AID 588550;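 active means inhibition above the screen-wide mean plus 3 SD, about 51%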;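 further: 0% = DMSO wells and 100% = benzethonium chloride 70 µM positive control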); conditions: K562-ABCB6 porphyrin accumulation, 1 h, at 10 µM, stronger effect = higher value
ATP-binding cassette sub-family B member 6 (Homo sapiens), sequence (Q9NP58 whole entry, looked up): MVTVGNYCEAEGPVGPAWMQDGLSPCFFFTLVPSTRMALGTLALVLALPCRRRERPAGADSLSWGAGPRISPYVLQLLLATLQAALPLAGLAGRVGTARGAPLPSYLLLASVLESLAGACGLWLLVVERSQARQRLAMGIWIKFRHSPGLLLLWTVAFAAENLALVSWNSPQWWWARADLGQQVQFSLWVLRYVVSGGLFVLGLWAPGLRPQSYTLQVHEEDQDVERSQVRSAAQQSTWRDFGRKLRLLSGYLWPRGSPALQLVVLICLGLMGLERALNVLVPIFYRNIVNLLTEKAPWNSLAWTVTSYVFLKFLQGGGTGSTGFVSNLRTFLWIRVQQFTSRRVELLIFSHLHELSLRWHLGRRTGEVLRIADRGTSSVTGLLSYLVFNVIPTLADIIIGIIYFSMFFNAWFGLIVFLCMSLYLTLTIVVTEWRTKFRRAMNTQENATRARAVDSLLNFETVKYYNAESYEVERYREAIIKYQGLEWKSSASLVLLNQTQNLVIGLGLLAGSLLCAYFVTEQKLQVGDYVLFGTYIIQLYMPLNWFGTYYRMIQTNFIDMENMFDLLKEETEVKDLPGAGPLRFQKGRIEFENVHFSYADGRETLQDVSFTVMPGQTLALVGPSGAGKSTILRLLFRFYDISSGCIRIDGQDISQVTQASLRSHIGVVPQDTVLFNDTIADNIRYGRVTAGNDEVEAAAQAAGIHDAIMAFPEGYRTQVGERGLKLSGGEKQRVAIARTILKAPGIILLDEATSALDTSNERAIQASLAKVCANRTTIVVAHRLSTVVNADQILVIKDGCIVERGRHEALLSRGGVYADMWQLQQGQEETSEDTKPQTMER

[15] = promoters of myeloid differentiation in arrested cells, primary screen, cell-based, GFP/MAC1 double positive, flow cytometry, validation set (AID 588685;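 active means differentiation response of at least 50%, scaled between solvent and reference control, from cells with both markers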;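 further: compound exposure lasts four days before antibody staining and flow analysis; 0% = DMSO wells and 100% = 5 µM fulvestrant positive control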); conditions: ER-HoxA9 marrow cells, stronger effect = higher value, normalized: vehicle 0, fulvestrant 100

CCn1cc(C(=O)O)c(=O)c2cnc(N3CCNCC3)nc21
61%: double positive events [6]
inactive: percent of DMSO control GFP [1] 99.1% | GFP response vs DMSO [2] 99.9% | percent response of DMSO control [3] 104% | GFP response vs DMSO [4] 91.3% | GFP response, % of DMSO [5] 99.7% | vesicle binding response [6] 164% | inhibition [7] 7.22% | superoxide response (% of plate) [8] 85.2% | aptamer binding inhibition [9] 0% | inhibition [10] 32.7% | response [11] -7.56% | binding (% of control) [12] 99% | efflux inhibition (fraction of control) [13] -0.31 | inhibition [14] 6% | differentiation response [15] -19.6%

O=C(O)c1cccnc1
inactive: percent of DMSO control GFP [1] 103% | GFP response vs DMSO [2] 105% | percent response of DMSO control [3] 96.9% | GFP response vs DMSO [4] 101% | GFP response, % of DMSO [5] 105% | vesicle binding response [6] 137% | inhibition [7] 13.8% | superoxide response (% of plate) [8] 94.8% | aptamer binding inhibition [9] 4% | inhibition [10] -4.36% | response [11] 4.12% | binding (% of control) [12] 101% | efflux inhibition (fraction of control) [13] 0.29 | inhibition [14] 16% | differentiation response [15] 20.8%
54.3%: double positive events [6]

COc1cccc(C2CCCN2Cc2nc(CCC(C)C)no2)c1 (stereo unspecified)
inactive: percent of DMSO control GFP [1] 101% | GFP response vs DMSO [2] 116% | percent response of DMSO control [3] 103% | GFP response vs DMSO [4] 109% | GFP response, % of DMSO [5] 101% | vesicle binding response [6] 135% | inhibition [7] -9.57% | superoxide response (% of plate) [8] 102% | aptamer binding inhibition [9] 0% | inhibition [10] 5.57% | response [11] 3.31% | binding (% of control) [12] 104% | efflux inhibition (fraction of control) [13] 0.25 | inhibition [14] 8% | differentiation response [15] 4.64%
54.6%: double positive events [6]

CN1C(=O)C(O)(CC(=O)/C=C/C=C/c2ccccc2)c2ccccc21 (stereo unspecified)
inactive: percent of DMSO control GFP [1] 104% | GFP response vs DMSO [2] 98.9% | percent response of DMSO control [3] 104% | GFP response vs DMSO [4] 94.3% | GFP response, % of DMSO [5] 98.1% | vesicle binding response [6] 153% | inhibition [7] -0.24% | superoxide response (% of plate) [8] 102% | aptamer binding inhibition [9] 2% | inhibition [10] -6.66% | response [11] 0.35% | binding (% of control) [12] 99% | efflux inhibition (fraction of control) [13] 0.06 | inhibition [14] 5% | differentiation response [15] -18%
54.8%: double positive events [6]

COC(=O)c1[nH]c2ccccc2c1NC(=O)CN1CCN(C/C=C/c2ccccc2)CC1
inactive: percent of DMSO control GFP [1] 108% | GFP response vs DMSO [2] 106% | percent response of DMSO control [3] 99.8% | GFP response vs DMSO [4] 88.3% | GFP response, % of DMSO [5] 96.1% | vesicle binding response [6] 154% | inhibition [7] -42.2% | superoxide response (% of plate) [8] 98% | aptamer binding inhibition [9] 0% | inhibition [10] 3.15% | response [11] 3.35% | binding (% of control) [12] 108% | efflux inhibition (fraction of control) [13] 0.25 | inhibition [14] 8% | differentiation response [15] -13.1%
55.6%: double positive events [6]

Nc1ccc(N)c(C(=O)O)c1
active: aptamer binding inhibition [9] 92% | inhibition [10] 92.2% | binding (% of control) [12] 2.29%
inactive: percent of DMSO control GFP [1] 100% | GFP response vs DMSO [2] 99.9% | percent response of DMSO control [3] 110% | GFP response vs DMSO [4] 85.3% | GFP response, % of DMSO [5] 90.3% | vesicle binding response [6] 122% | inhibition [7] -3.04% | superoxide response (% of plate) [8] 79% | response [11] -0.99% | efflux inhibition (fraction of control) [13] -0.24 | inhibition [14] 8% | differentiation response [15] -5.05%
50%: double positive events [6]

CCCCNc1cc(C(=O)O)cc(S(N)(=O)=O)c1Oc1ccccc1
inactive: percent of DMSO control GFP [1] 102% | GFP response vs DMSO [2] 103% | percent response of DMSO control [3] 97.9% | GFP response vs DMSO [4] 89.3% | GFP response, % of DMSO [5] 102% | vesicle binding response [6] 179% | inhibition [7] 16.6% | superoxide response (% of plate) [8] 96.1% | aptamer binding inhibition [9] 6% | inhibition [10] 1.29% | response [11] 10.1% | binding (% of control) [12] 99.5% | efflux inhibition (fraction of control) [13] 0.06 | inhibition [14] 11% | differentiation response [15] -9.89%
52.3%: double positive events [6]

COC(=O)c1ccccc1OCCOCCOc1cccc2ccc(C)nc12
inactive: percent of DMSO control GFP [1] 106% | GFP response vs DMSO [2] 103% | percent response of DMSO control [3] 99.8% | GFP response vs DMSO [4] 90.3% | GFP response, % of DMSO [5] 100% | vesicle binding response [6] 145% | inhibition [7] 14.7% | superoxide response (% of plate) [8] 116% | aptamer binding inhibition [9] 2% | inhibition [10] -2.13% | response [11] 4.14% | binding (% of control) [12] 103% | efflux inhibition (fraction of control) [13] -0.05 | inhibition [14] 9% | differentiation response [15] -13.1%
49.8%: double positive events [6]

O=C(/C=C/c1ccco1)N1CCN(c2ccccc2)CC1
inactive: percent of DMSO control GFP [1] 103% | GFP response vs DMSO [2] 90.8% | percent response of DMSO control [3] 107% | GFP response vs DMSO [4] 86.3% | GFP response, % of DMSO [5] 92.7% | vesicle binding response [6] 210% | inhibition [7] 8.15% | superoxide response (% of plate) [8] 89% | aptamer binding inhibition [9] 1% | inhibition [10] 6.32% | response [11] 5.81% | binding (% of control) [12] 101% | efflux inhibition (fraction of control) [13] -0.09 | inhibition [14] 5% | differentiation response [15] -19.6%
56.2%: double positive events [6]

CN=C1c2cc3cc(OC)ccc3n2CCN1C
inactive: percent of DMSO control GFP [1] 101% | GFP response vs DMSO [2] 97.9% | percent response of DMSO control [3] 102% | GFP response vs DMSO [4] 93.3% | GFP response, % of DMSO [5] 99% | vesicle binding response [6] 177% | inhibition [7] 11.9% | superoxide response (% of plate) [8] 103% | aptamer binding inhibition [9] 4% | inhibition [10] 14.9% | response [11] -2.85% | binding (% of control) [12] 98.8% | efflux inhibition (fraction of control) [13] 0.1 | inhibition [14] 2% | differentiation response [15] 12.7%
62%: double positive events [6]

COc1ccc(C2(CCN=Cc3ccc(N(C)C)cc3)CCOC(C)(C)C2)cc1 (stereo unspecified)
58.8%: double positive events [6]
inactive: percent of DMSO control GFP [1] 104% | GFP response vs DMSO [2] 102% | percent response of DMSO control [3] 99.8% | GFP response vs DMSO [4] 95.4% | GFP response, % of DMSO [5] 95.2% | vesicle binding response [6] 222% | inhibition [7] -3.97% | superoxide response (% of plate) [8] 98.3% | aptamer binding inhibition [9] 0% | inhibition [10] -3.62% | response [11] -4.5% | binding (% of control) [12] 128% | efflux inhibition (fraction of control) [13] -0.24 | inhibition [14] 12% | differentiation response [15] 7.87%
